# What was measured:
# [1] = molecular target: Protein kinase C gamma type (Homo sapiens) (UniProt P05129); settings: at 1 µM;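 further: each value is an averaged percent inhibition of the enzyme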
# [2] = molecular target: T1, Protein kinase C iota type (Homo sapiens) (UniProt P41743); settings: at 0.1 µM
# T1 sequence (whole entry): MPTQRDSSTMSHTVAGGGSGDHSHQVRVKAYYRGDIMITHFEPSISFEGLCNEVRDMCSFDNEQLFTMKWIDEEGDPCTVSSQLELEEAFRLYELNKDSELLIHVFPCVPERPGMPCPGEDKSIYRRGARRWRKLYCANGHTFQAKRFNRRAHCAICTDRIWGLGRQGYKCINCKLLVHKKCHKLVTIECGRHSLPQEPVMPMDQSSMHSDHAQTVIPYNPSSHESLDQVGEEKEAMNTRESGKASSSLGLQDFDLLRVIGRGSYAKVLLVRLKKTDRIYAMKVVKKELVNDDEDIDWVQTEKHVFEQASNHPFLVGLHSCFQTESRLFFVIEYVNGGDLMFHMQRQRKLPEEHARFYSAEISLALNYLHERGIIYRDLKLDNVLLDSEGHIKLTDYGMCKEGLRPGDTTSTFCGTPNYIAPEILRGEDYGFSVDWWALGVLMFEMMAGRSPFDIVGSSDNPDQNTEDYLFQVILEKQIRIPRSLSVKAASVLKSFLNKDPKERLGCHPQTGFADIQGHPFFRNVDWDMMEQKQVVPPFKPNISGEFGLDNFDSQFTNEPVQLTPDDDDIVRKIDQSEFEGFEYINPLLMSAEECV
# [3] = molecular target: T1, Protein kinase C iota type (Homo sapiens); settings: at 1 µM
# [4] = molecular target: Protein kinase C theta type (Homo sapiens) (UniProt Q04759); settings: at 0.1 µM
# [5] = molecular target: Protein kinase C theta type (Homo sapiens) (UniProt Q04759); settings: at 1 µM
# [6] = molecular target: Protein kinase C beta type (Homo sapiens) (UniProt P05771); settings: at 0.1 µM
# [7] = molecular target: Protein kinase C beta type (Homo sapiens) (UniProt P05771); settings: at 1 µM
# [8] = molecular target: T2, Serine/threonine-protein kinase D1 (Homo sapiens) (UniProt Q15139); settings: at 0.1 µM
# T2 sequence (whole entry): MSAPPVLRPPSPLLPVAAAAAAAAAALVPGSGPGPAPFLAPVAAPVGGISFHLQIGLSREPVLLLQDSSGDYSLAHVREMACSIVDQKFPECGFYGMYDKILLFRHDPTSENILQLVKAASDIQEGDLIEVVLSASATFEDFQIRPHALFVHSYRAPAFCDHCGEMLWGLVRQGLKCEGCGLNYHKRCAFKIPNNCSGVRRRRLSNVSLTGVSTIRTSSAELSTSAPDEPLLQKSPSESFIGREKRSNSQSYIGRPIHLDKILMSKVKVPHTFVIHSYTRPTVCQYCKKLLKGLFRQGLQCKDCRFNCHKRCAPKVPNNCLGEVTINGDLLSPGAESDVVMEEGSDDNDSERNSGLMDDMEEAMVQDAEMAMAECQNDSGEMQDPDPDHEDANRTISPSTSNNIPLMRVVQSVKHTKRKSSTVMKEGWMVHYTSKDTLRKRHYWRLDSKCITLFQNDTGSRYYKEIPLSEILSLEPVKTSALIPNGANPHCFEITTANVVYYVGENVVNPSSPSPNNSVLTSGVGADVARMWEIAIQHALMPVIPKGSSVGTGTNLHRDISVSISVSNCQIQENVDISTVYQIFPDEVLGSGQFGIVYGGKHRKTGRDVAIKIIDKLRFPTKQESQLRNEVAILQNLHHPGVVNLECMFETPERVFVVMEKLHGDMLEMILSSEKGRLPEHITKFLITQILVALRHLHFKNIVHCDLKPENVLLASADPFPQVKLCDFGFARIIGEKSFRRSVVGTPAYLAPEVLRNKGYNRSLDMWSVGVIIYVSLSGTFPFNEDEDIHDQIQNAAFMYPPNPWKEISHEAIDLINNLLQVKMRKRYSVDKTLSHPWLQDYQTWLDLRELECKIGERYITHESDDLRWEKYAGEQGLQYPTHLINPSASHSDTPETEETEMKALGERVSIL
# [9] = molecular target: T2, Serine/threonine-protein kinase D1 (Homo sapiens); settings: at 1 µM
# [10] = molecular target: T3, Serine/threonine-protein kinase D2 (Homo sapiens) (UniProt Q9BZL6); settings: at 0.1 µM;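 further: reported percent inhibition values are means, part of the GSK PKIS kinase panel screen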
# T3 sequence (whole entry): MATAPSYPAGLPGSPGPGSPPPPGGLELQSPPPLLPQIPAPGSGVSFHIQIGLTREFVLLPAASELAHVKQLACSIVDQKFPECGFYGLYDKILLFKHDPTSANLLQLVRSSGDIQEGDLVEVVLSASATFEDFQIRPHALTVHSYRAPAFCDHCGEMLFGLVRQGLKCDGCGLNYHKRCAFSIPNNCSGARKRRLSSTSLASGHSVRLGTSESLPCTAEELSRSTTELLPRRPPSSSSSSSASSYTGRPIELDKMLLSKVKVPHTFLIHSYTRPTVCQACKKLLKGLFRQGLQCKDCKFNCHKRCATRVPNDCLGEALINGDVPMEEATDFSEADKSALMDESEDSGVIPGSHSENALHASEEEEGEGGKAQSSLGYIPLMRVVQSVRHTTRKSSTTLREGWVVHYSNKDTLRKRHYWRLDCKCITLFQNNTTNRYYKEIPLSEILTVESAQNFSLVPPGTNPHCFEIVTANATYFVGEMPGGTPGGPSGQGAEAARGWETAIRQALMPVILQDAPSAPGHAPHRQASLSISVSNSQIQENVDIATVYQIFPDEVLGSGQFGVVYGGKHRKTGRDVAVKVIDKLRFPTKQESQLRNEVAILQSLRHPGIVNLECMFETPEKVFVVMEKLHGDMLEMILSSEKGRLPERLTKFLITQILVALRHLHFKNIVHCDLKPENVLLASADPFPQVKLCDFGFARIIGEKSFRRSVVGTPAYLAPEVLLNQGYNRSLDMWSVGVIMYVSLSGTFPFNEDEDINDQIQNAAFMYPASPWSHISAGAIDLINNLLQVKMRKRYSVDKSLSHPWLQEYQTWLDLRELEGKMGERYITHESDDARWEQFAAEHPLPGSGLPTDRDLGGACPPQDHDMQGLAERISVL
# Protein kinase C beta type (Homo sapiens), sequence (P05771 2-671 limits assumed): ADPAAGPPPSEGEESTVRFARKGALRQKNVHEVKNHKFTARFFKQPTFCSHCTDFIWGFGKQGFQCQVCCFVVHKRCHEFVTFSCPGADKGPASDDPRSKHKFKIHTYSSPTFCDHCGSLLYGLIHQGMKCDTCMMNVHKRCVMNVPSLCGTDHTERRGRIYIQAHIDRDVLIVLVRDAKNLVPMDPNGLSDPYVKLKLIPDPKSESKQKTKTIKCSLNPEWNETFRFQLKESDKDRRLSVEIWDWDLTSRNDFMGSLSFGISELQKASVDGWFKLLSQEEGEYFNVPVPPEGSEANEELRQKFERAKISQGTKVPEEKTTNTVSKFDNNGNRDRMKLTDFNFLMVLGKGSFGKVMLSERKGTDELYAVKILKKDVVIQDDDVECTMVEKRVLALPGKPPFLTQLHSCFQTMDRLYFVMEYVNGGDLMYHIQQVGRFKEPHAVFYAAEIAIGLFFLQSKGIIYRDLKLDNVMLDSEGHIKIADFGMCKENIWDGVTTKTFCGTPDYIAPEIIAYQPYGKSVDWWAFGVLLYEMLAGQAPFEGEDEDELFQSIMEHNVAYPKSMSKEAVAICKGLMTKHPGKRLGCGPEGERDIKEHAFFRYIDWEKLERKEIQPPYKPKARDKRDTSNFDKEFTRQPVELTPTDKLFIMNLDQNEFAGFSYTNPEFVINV
# Protein kinase C theta type (Homo sapiens), sequence (Q04759 whole entry, looked up): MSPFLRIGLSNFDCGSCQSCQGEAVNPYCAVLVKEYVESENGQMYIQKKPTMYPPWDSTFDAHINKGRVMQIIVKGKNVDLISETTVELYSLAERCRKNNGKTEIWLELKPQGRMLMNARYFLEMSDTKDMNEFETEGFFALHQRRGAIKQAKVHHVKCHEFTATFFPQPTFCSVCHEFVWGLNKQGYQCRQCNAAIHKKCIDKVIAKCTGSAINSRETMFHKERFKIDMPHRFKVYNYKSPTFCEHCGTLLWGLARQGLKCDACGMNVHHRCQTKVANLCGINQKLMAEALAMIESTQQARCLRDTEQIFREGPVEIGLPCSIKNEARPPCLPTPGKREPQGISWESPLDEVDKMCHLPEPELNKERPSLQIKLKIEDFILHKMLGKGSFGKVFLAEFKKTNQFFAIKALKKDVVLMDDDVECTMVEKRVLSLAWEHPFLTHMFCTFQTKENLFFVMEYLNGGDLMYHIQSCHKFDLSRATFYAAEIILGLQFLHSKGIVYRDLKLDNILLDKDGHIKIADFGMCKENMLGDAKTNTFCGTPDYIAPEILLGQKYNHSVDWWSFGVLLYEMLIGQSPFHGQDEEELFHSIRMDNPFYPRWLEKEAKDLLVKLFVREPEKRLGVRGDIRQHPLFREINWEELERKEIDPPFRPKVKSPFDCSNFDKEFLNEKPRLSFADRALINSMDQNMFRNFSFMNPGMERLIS
SMILES,inhibition [1],inhibition [2],inhibition [3],inhibition [4],inhibition [5],inhibition [6],inhibition [7],inhibition [8],inhibition [9],inhibition [10]
NS(=O)(=O)c1ccc(N/N=C2\C(=O)Nc3ccc(C(=O)NCCCn4ccnc4)cc32)cc1,7.85%,2%,1.81%,2.3%,6.44%,2.11%,4.2%,5.9%,22.9%,7.13%
COc1ccc(C2=C(N3CCc4ccccc43)C(=O)NC2=O)cc1,3.73%,2.04%,2.17%,2.55%,5.71%,1.22%,3.96%,4.69%,9.24%,5.06%
O=C1Nc2ccccc2/C1=C/Nc1ccc(-n2cncn2)cc1,2.93%,2.78%,2.15%,2.93%,4.7%,1.94%,4.54%,5.12%,7.88%,6.14%
CN(c1ccc(NC(=O)Nc2c(Cl)cccc2Cl)cc1)c1ccnc(Nc2cccc(CS(C)(=O)=O)c2)n1,6.65%,1.27%,1.5%,2.22%,3.24%,0.41%,3.24%,2.4%,1.18%,0.57%
CCS(=O)(=O)c1ccc(OC)c(Nc2ncc(-c3cccc(-c4ccccc4F)c3)o2)c1,0.81%,1.05%,3.5%,-0.12%,2.52%,-0.13%,1.06%,1.19%,1.23%,1.33%
FC(F)(F)c1cccc(Nc2nccc(-c3cnn4nc(-c5ccccc5)ccc34)n2)c1,1.78%,0.68%,0.06%,1.79%,2.39%,1.28%,1.35%,2.1%,3.92%,1.86%
Nc1nccc(-c2c(-c3ccc(F)cc3)ncn2C2CCC(O)CC2)n1 (stereo not given),2.37%,1.25%,0.01%,-0.81%,0.4%,1.56%,16.3%,0.14%,18.5%,0.03%
Cc1ccc(C(=O)NC2CCC2)cc1-c1ccc(C(=O)NCC2CC2)cc1,0.94%,2.17%,2.33%,0.68%,-0.42%,0.24%,0.53%,2.65%,3.61%,2.36%
COc1ccc2cc(-c3c(-c4ccncc4)nc(-c4ccc([S+](C)[O-])cc4C)n3C)ccc2c1 (stereo not given),-0.38%,0.41%,-0.63%,-1.05%,-1.26%,0.04%,5.01%,-0.67%,-0.16%,-0.62%
O=C(Nc1n[nH]c2cc(-c3cc(F)ccc3F)ccc12)C1CC1,1.94%,-0.39%,2.69%,1.32%,1.51%,1.71%,4.18%,2.95%,3.73%,3.73%
O=C1NC(=O)C(c2cccc(Cl)c2)=C1Nc1ccc(Cl)c(C(=O)O)c1,4.28%,0.11%,0.87%,1.72%,3.51%,1%,1.2%,2.5%,3.42%,3.1%
c1ccc(-c2n[nH]cc2-c2ccnc(-c3ccc(OCCN4CCOCC4)cc3)c2)nc1,4%,3.68%,4.56%,0.5%,-0.12%,3.96%,3.92%,10.3%,66.3%,16.2%
O=C(NCC1CC1)c1ccc(-c2cccc(C(=O)NC3CC3)c2)cc1,-1.2%,2.21%,3.55%,1.24%,-0.68%,0.69%,-1.18%,1.97%,2.45%,2.36%
COC(=O)Nc1nc2ccc(Sc3ccc(NC(=O)Nc4cc(C(F)(F)F)ccc4F)cc3)cc2[nH]1,4.57%,-0.54%,0.22%,0.15%,0.22%,0.31%,0.4%,0.94%,0.37%,-0.22%
N#Cc1ccc(Oc2nccc(-c3c(-c4ccc(F)cc4)ncn3C3CCNCC3)n2)cc1,4.11%,2.09%,2.63%,2.28%,3.89%,0.99%,3.08%,5.51%,8.1%,4.63%
CCC(=O)Nc1ccc(C)c(-c2ccc(C(=O)NCC3CC3)cc2)c1,2.13%,0.11%,0.41%,1.23%,1.92%,0.61%,1.48%,2.88%,2.86%,1.86%
C[C@@H](Oc1cc(-n2cnc3ccc(OC4CCN(C)CC4)cc32)sc1C(N)=O)c1ccccc1Cl,4.97%,1.12%,2.89%,3.08%,9.67%,1.56%,8.48%,0.52%,3.79%,0.7%
